We go through 35 compounds from PubChem BioAssay AID743262 (National Center for Advancing Translational Sciences (NCATS), 2014).

Screen size: about 1,300 compounds; about 25 (2%) were called active. Where a call stands in place of a potency, no number is given. About 9% were inconclusive and are not listed. The sample holds actives, similar compounds and a random draw of the others, so the mix is not that of the screen. The call rests on the fitted dose curve; in most records, active means well fitted activation curve with a large enough effect; inconclusive means small, poorly fitted or top-dose-only effect; inactive means flat fitted curve, though single readings scatter.
Potency means the concentration at half of the fitted maximal effect.

Sequence of Glucagon-like peptide 1 receptor (Homo sapiens) (P43220 whole entry, looked up): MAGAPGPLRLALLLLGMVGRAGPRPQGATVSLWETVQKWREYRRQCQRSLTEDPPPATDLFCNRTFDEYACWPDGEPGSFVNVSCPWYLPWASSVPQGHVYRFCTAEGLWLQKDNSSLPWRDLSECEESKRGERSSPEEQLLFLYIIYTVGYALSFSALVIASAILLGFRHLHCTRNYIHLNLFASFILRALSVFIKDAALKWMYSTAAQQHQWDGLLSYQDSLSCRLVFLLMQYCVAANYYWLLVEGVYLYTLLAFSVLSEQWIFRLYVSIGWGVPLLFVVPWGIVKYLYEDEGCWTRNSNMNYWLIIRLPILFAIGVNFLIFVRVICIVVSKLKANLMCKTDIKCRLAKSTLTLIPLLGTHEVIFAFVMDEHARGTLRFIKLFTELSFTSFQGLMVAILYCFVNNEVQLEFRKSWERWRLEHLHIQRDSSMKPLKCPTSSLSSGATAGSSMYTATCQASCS

The test has as its target Glucagon-like peptide 1 receptor (Homo sapiens) (UniProt P43220). The experiment in a line: qHTS of GLP-1 Receptor Agonists: Hit Validation. The conditions noted are these: HEK293 GLP-1R, cAMP-response luciferase, 4-6 h; series mostly up to 46.1 µM. An excerpt: The overall goal of this project was to develop a novel assay for discovering small molecule ligands for class B1 G protein-coupled receptors (GPCRs). Very few agonists (or inverse agonists) with generally weak activity for this entire group of physiologically important receptors are known to date. To establish proof-of-principle that this critical bottleneck can be overcome with a suitable screening approach, our studies focused on the class B1 receptor for glucagon-like peptide-1 (GLP-1R), a potential therapeutic target for diabetes and neurodegenerative disease. The assay was developed in a "mix and measure" format using a cell-based functional readout. Toward this goal, stably transfected HEK293 cell clones were established that co-express (i) a cAMP-responsive luciferase reporter gene, and (ii) GLP-1Rs that upon ligand interaction either stimulate (agonists) or inhibit (inverse agonists) luciferase activity. In different cell lines to be used for screening, expressed GLP-1Rs are specifically optimized for high sensitivity detection of either weak agonists (hypersensitive receptor) or inverse agonists (constitutively active receptor mutant). In addition, control cell lines were developed that express either the cAMP-responsive reporter gene without recombinant GLP-1Rs (enabling initial exclusion of GLP-1R independent effects of candidate probes), or the reporter gene together with wild type GLP-1Rs (for confirmation of probe activity at this receptor), or the reporter gene in combination with the constitutively active orphan receptor GPR119 (enabling initial exclusion of GLP-1R independent inhibitory effects of candidate inverse agonists). To that end, this assay was optimized for 1536-well format and screened against the MLSMR. NIH Molecular Libraries Probe Production Network [MLPCN] NIH Chemical Genomics Center [NCGC] Grant: NS064851 PI Name: Martin Beinborn, Tufts Medical Center
In a white solid 1536-well plate, 6 uL of cells are dispensed in DMEM without phenol red, 10% Nu serum, and 1% pen-strep medium. The plates are then incubated for 12 hours at 37 deg C at 5% CO2 before 23 nL of compounds are added. After a 4-6 hr incubation at37 deg C and 5% CO2, 3 uL of detection reagent are added and after a 12 min incubation at RT, a luminescent read is obtained on the ViewLux.
Background: qHTS replaces the single test concentration by a dilution series.
On to `OC(c1ccccc1)c1nc(-c2csc3ccccc23)cs1` (stereo not given), for which the Potency is 7.31 µM (active). Next, `COC(=O)c1sc(NC(=O)CSc2nc3cccnc3n2C2CCCCC2)nc1C`: “inactive”; `C=CCn1c2ccccc2c(=O)c2cc(C#CC3(O)CCCCC3)ccc21`: “inactive”.

Regarding `COC(=O)CSc1ncnc2scc(-c3ccccc3)c12`, the Potency entry is “inactive”. Next, `COc1ccc(C2=Nn3c(nnc3-c3ccccc3OC)SC2)cc1OC`: 5.8 µM (active); `COc1cc(C#Cc2ccc3cc(CCO)oc(=O)c3c2)cc(OC)c1`: “inactive”.

In the case of `Cc1cccc(OCCNc2cc(N3CCOCC3)ccc2[N+](=O)[O-])c1`, the Potency result is “inactive”. As for `CC(C)n1nnnc1SCC(=O)N1N=C(c2cccs2)CC1c1cccs1` (stereo not given), the entry is “inactive”. Next, `CCOC(=O)c1cn(-c2ccccc2)nc1-c1ccncc1`: “inactive”; `COc1ccccc1N1CCN(C(=O)/C=C/c2ccco2)CC1`: “inactive”.

Regarding `COc1ccc(NC(C)=O)cc1S(=O)(=O)Nc1ccc2c(c1)OCCO2`, the Potency result is “inactive”. `COc1ccc(CC(=O)OCC(=O)N2c3ccccc3CC2C)cc1OC` (stereo not given): the Potency result is “inactive”.

As for `O=c1ccc2ccc(OCCOc3cccc(Cl)c3)cc2o1`, the Potency entry is “inactive”. As for `COc1cccc(OCCNc2cc(N3CCOCC3)ccc2[N+](=O)[O-])c1`, the entry is “inactive”; as for `CCOC(=O)c1c(C)[nH]c2cc(Br)c(O)cc12`, “inactive”. With `Cc1cccc(C(=O)N2CCC[C@H]2C(=O)N2CCC[C@H]2C(=O)NCc2ccncc2)c1`, the Potency entry was “inactive”. Next, `COc1cccc(Cn2c(N)c(C#N)c3nc4ccccc4nc32)c1OC`: “inactive”; `COc1cccc(/C=C/C(=O)Nc2ccc(N3CCOCC3)cc2)c1OC`: “inactive”. As for `CCN1CCN(c2nc3sc4c(c3c3ncnn23)CC(C)CC4)CC1` (stereo not given), the entry is “inactive”; as for `COc1ccc(C2CC(c3ccc(OC)c(OC)c3)=NN2C(=O)c2ccccc2)cc1` (stereo not given), “inactive”.

On to `COc1ccc(C2=NN(C(C)=O)C(c3cccs3)C2)cc1OC` (stereo not given), for which the Potency result was “inactive”. Take `CCN(CC)CC(=O)Nc1scc2c1c(=O)oc1ccccc12`: the Potency is 8.2 µM (active).

For `CCN(CC)c1nc(OC)nc(-n2nnc(C(C)=O)c2C)n1`, the Potency result was “inactive”.

For `COc1ccc(OC)c(/C=N/n2c(-c3n[nH]c4c3CCC4)n[nH]c2=S)c1`, the Potency result was “inactive”. As for `Cc1cc(C)n(-c2nnc3n2N=C(c2c[nH]c4ccccc24)CS3)n1`, the entry is “inactive”; as for `COc1ccc(C(=O)Cc2ccccc2)cc1OC`, “inactive”; as for `O=C(NCc1ccco1)c1cccc2c(-c3ccc(F)c(F)c3)coc12`, “inactive”. As for `ClCCn1cnc2c(SCc3ccccc3)ncnc21`, the entry is “inactive”; as for `COc1ccc(CN(C)Cc2nc(Cc3ccccc3Cl)no2)cc1OC`, 16.4 µM (active). For the compound `C=CCN1N=C(c2ccc(Cl)s2)CSC1=O`, the Potency result was “inactive”.

Regarding `COc1ccc(-c2cnc3c(NC=O)cc(-c4ccccc4OC)cn23)cc1OC`, the Potency was 8.2 µM (active). As for `CC1CN(c2nc(N(C)c3ccccc3)nc(N)c2[N+](=O)[O-])CC(C)O1` (stereo not given), the entry is “inactive”; as for `COc1cccc(OC)c1C(=O)Nc1ccc(C(=O)c2ccncc2)cc1`, “inactive”. As for `COc1ccc(OC)c(-c2nnc3n2N=C(c2ccc(OC)c(OC)c2)CS3)c1`, the Potency was 1.64 µM (active).

For the compound `Cc1nc(N2CCOCC2)c2c(C)c(C(=O)Nc3ccccc3C(F)(F)F)sc2n1`, the Potency entry is “inactive”.
